ALDH1A1 block: qHTS Assay for Inhibitors of Aldehyde Dehydrogenase 1 (ALDH1A1). Aldehyde dehydrogenase 1A1 (Homo sapiens), P00352. Purified ALDH1A1, NADH fluorescence, propionaldehyde substrate. Potency, µM (doses to about 75.3 µM), most hits filed as inhibitors. actives 7.3% (n = 220,000); active = well fitted inhibition curve with a large enough effect, not every such curve was filed as active; inconclusive = small, poorly fitted or top-dose-only effect, or another doubt; inactive = no such curve, though single readings can be large or run the other way
Tau fluor cs: Counterscreen qHTS for Inhibitors of Tau Fibril Formation, Fluorescence Polarization; tau K18 P301L Alexa594 fluorescence, heparin fibrillization; Potency, µM (doses to about 57.7 µM); actives 0.93% (n = 280,000); note: nearly all actives have a fitted effect of over 55% in size
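Human K18 P301L tau (15 uM unlabeled plus 0.24 uM Alexa 594-labeled, final) in 100 mM sodium acetate pH 7 was mixed with compound and 20 uM heparin and incubated 6 hr at 37 C.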
NPSR antag: qHTS Assay for Antagonists of the Neuropeptide S Receptor: cAMP Signal Transduction. Q6W5P4. CHO-NPSR cells, cAMP TR-FRET, antagonist mode. Potency, µM (titrated, usually from 38.3 µM), actives largely listed as inhibitors. actives 1% (n = 220,000). AID 1461, 2008; note: nearly all actives have a fitted effect of over 50% in size
Target sequence (Q6W5P4 whole entry, looked up): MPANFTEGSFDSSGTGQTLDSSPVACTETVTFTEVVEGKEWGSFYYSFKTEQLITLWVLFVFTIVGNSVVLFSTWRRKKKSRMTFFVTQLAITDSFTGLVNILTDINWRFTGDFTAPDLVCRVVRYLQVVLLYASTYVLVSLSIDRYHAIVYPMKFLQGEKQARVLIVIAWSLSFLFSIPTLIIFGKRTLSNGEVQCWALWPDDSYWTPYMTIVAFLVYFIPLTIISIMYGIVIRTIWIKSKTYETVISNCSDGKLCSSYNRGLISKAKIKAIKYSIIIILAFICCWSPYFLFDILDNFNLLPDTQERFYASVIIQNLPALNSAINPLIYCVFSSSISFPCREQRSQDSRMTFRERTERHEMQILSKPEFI
Tau FP inhib: qHTS for Inhibitors of Tau Fibril Formation, Fluorescence Polarization; Microtubule-associated protein tau (Homo sapiens), P10636; K18 P301L tau heparin fibrillization, Alexa594 FP, 6 h; AID 1468, 2008; actives 0.39% (n = 280,000); Potency, µM (titrated, usually from 57.7 µM), hits mostly inhibitors; note: nearly all actives have a fitted effect of over 55% in size
Target sequence (P10636 561-689 P618L limits assumed): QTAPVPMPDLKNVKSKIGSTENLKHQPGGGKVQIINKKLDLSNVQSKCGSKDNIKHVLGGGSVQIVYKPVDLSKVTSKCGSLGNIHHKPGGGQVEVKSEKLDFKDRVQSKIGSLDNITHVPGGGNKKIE
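Steps: dispense K18 P301L tau (15 uM plus 0.24 uM Alexa 594 tracer, final) in pH 7 sodium acetate; add compound; add heparin (20 uM final); incubate 6 hr, 37 C; add ThT (30 uM final); after 1 hr ambient, read FP.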
Tau fibril ThT: qHTS for Inhibitors of Tau Fibril Formation, Thioflavin T Binding | recombinant tau K18 P301L (four-repeat tau fragment), heparin-induced fibrillization, ThT fluorescence | Potency, µM (series often up to 57.4 µM), hits mostly inhibitors | actives 2.1% (n = 270,000) | AID 1460, 2008; note: nearly all actives have a fitted effect of over 55% in size
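In this qHTS, human K18 P301L tau is incubated with compound and heparin for 6 hr at 37 C, and Thioflavin T fluorescence then reports fibril load.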
HPGD block: qHTS Assay for Inhibitors of HPGD (15-Hydroxyprostaglandin Dehydrogenase); 15-hydroxyprostaglandin dehydrogenase [NAD(+)] (Homo sapiens), P15428; purified HPGD, NADH fluorescence kinetic, PGE2 substrate; Potency, µM, hits mostly inhibitors; actives 4.3% (n = 150,000); AID 894, 2007; active = well fitted inhibition curve with a large enough effect, not every such curve was filed as active; inconclusive = small, poorly fitted or top-dose-only effect, or another doubt; inactive = no such curve, though single readings can be large or run the other way
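NADH formation kinetics: reaction with 30 uM PGE2 and 1 mM NAD+ (final), 20 nM enzyme, Tris-HCl pH 8 with Tween 20, after 15 min compound preincubation at room temperature. Fluorescence change, last versus first of five reads.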
A number is an active result; [ ] = another dose, or the depositor's remark. Rows were chosen to be rich in hits. Some 9.5% of all compounds tested hit in one or more screens of this group. Unless noted, calls come from the whole dose curve; as a rule, active = well fitted curve in the direction sought with a large enough effect; inconclusive = small, poorly fitted or top-dose-only effect, or another doubt; inactive = no such curve, though single readings can be large; an effect the other way counts as inactive or inconclusive.

What do the screens show for `C/C(=N\Nc1cc(C)nc(-c2ccccc2O)n1)c1ccccc1O`?
ALDH1A1 block: inactive; Tau fluor cs: 10µM[quencher]; NPSR antag: inconclusive; Tau FP inhib: inconclusive; Tau fibril ThT: inconclusive

What do the screens show for `COc1cc(NC(=O)C2CCCN(S(=O)(=O)c3cn(C)cn3)C2)cc(OC)c1` (stereo unspecified)?
Tau fluor cs: inactive; Tau FP inhib: inactive; Tau fibril ThT: inactive

Results for Oc1ccc(-c2n[nH]c(C(F)(F)F)c2-c2ccccc2)c(O)c1 ?
ALDH1A1 block: inactive; Tau fluor cs: inconclusive; NPSR antag: inactive; Tau FP inhib: inactive; Tau fibril ThT: inactive

Results for CC1CCC(C(C)C)C(OC(=O)CSc2nccc(=O)[nH]2)C1 (stereo unspecified) ?
ALDH1A1 block: 25.1µM; Tau fluor cs: inactive; NPSR antag: inactive; Tau FP inhib: inactive; Tau fibril ThT: inactive; HPGD block: inactive

Results for O=C(CCSCc1ccc(Cl)cc1)NCCC1=CCCCC1 ?
ALDH1A1 block: inactive; Tau fluor cs: inactive; NPSR antag: inactive; Tau FP inhib: inactive; Tau fibril ThT: inactive; HPGD block: inactive

How did Clc1nc(Cl)nc(N(c2ccccc2)c2ccccc2)n1 do in these assays?
ALDH1A1 block: inconclusive; Tau fluor cs: inactive; NPSR antag: inactive; Tau FP inhib: inactive; Tau fibril ThT: inactive; HPGD block: inactive

What do the screens show for `O=C(NC(=S)Nc1ccc(Cl)cn1)c1cccs1`?
ALDH1A1 block: inconclusive; Tau fluor cs: inactive; NPSR antag: inactive; Tau FP inhib: inactive; Tau fibril ThT: inactive; HPGD block: inactive

What do the screens show for `C=CCOC(=O)c1[nH]c2c(c1C)C(=O)CC(c1cc(OC)c(OC)c(OC)c1)C2` (stereo unspecified)?
ALDH1A1 block: inconclusive; Tau fluor cs: inactive; NPSR antag: inactive; Tau FP inhib: inactive; Tau fibril ThT: inactive; HPGD block: inactive

How did Nc1c(C(=O)c2ccc(Br)s2)oc2ccccc12 do in these assays?
ALDH1A1 block: inactive; Tau fluor cs: inconclusive; NPSR antag: inactive; Tau FP inhib: inactive; Tau fibril ThT: 10µM; HPGD block: inactive

Results for CCN(CC)C(=O)c1ccc(-c2ccccc2)cc1 ?
ALDH1A1 block: inconclusive; Tau fluor cs: inactive; NPSR antag: inactive; Tau FP inhib: inactive; Tau fibril ThT: inconclusive; HPGD block: 0.631µM

How did CCOC(=O)c1sc(-c2ccc(Br)cc2)cc1N do in these assays?
ALDH1A1 block: inactive; Tau fluor cs: inconclusive; NPSR antag: inactive; Tau FP inhib: inactive; Tau fibril ThT: inconclusive; HPGD block: inactive

How did O=C(NCCC[N+]1=CC=N[C@H]1c1ccccc1)N1CCCc2nc(-c3ccc(Br)cc3)ccc21 do in these assays?
ALDH1A1 block: inactive[13.5 µM]; Tau fluor cs: inactive[11.6 µM]; Tau FP inhib: inactive[11.6 µM]; Tau fibril ThT: inactive[11.5 µM]

How did Cc1ccc(NC(=O)CCc2c(C)nc3ncnn3c2C)cc1 do in these assays?
ALDH1A1 block: inactive; Tau fluor cs: inactive; NPSR antag: inactive; Tau FP inhib: inactive; Tau fibril ThT: inactive; HPGD block: inactive

How did Cc1cc(NC(=O)CCC(=O)N(c2ccccc2)C(C(=O)NC2CCCC2)c2ccccc2)no1 (stereo unspecified) do in these assays?
ALDH1A1 block: 25µM; Tau fluor cs: inactive; NPSR antag: inactive; Tau FP inhib: inactive; Tau fibril ThT: inactive; HPGD block: inactive

What do the screens show for `COC(=O)c1ccc(NC(=O)CSc2nnc(-c3ccncc3)n2N)cc1`?
ALDH1A1 block: 25µM; Tau fluor cs: inactive; NPSR antag: inactive; Tau FP inhib: inactive; Tau fibril ThT: inactive; HPGD block: inactive

How did Cc1ccc(S(=O)(=O)Nc2nsc(N)n2)cc1 do in these assays?
ALDH1A1 block: inactive; Tau fluor cs: inactive; NPSR antag: inactive; Tau FP inhib: 18µM; Tau fibril ThT: 11µM; HPGD block: inactive

What do the screens show for `COc1cc(NC(=O)C2CCCO2)c(OC)cc1Cl` (stereo unspecified)?
ALDH1A1 block: inactive; Tau fluor cs: inactive; NPSR antag: inactive; Tau FP inhib: inactive; Tau fibril ThT: inactive; HPGD block: inactive

Results for CCC(CC)NC(=O)CON=C1c2ccccc2-c2ccccc21 ?
ALDH1A1 block: inactive; Tau fluor cs: inactive; NPSR antag: inactive; Tau FP inhib: inactive; Tau fibril ThT: inactive; HPGD block: 7.94µM

What do the screens show for `CCN(CC(=O)NCc1ccc(F)cc1)Cc1nc2cc(Cl)ccc2c(=O)[nH]1`?
ALDH1A1 block: 22.4µM; Tau fluor cs: inactive; NPSR antag: inactive; Tau FP inhib: inactive; Tau fibril ThT: inactive; HPGD block: 31.6µM

How did COc1ccc(CCNc2ccncn2)cc1OC do in these assays?
ALDH1A1 block: inactive; Tau fluor cs: inactive; NPSR antag: inactive; Tau FP inhib: inactive; Tau fibril ThT: inactive; HPGD block: inactive

Results for CN(C)c1cccc(C(=O)NCC2CCCO2)c1 (stereo unspecified) ?
ALDH1A1 block: inconclusive; Tau fluor cs: inactive; NPSR antag: inactive; Tau FP inhib: inactive; Tau fibril ThT: inactive; HPGD block: inactive

How did CCc1nnc(NS(=O)(=O)c2ccc(NC(=S)NC(=O)/C=C/c3ccc([N+](=O)[O-])cc3)cc2)s1 do in these assays?
Tau fluor cs: inactive; NPSR antag: inactive; Tau FP inhib: inactive

How did CC(=O)Nc1ccc(Nc2ccc3nonc3c2[N+](=O)[O-])cc1 do in these assays?
ALDH1A1 block: 22.4µM; Tau fluor cs: inactive; NPSR antag: inactive; Tau FP inhib: inactive; Tau fibril ThT: inconclusive

What do the screens show for `Cc1nnc(SCC(=O)c2ccc([N+](=O)[O-])cc2)s1`?
ALDH1A1 block: inconclusive; Tau fluor cs: inactive; NPSR antag: inactive; Tau FP inhib: inactive; Tau fibril ThT: inconclusive

What do the screens show for `Cc1c(Cl)cnc(NC(=O)COC(=O)C(NC(=O)c2ccco2)C(C)C)c1Cl` (stereo unspecified)?
ALDH1A1 block: 11µM; Tau fluor cs: inactive; NPSR antag: inactive; Tau FP inhib: inactive; Tau fibril ThT: inconclusive; HPGD block: inactive

Results for Cc1sc(NC(=S)NC(=O)c2ccco2)c(C(N)=O)c1C ?
ALDH1A1 block: 3.16µM; Tau fluor cs: inactive; NPSR antag: inactive; Tau FP inhib: inactive; Tau fibril ThT: inconclusive

What do the screens show for `COC(=O)C(=Cc1ccccc1[N+](=O)[O-])C(=O)OC`?
Tau fluor cs: inactive; NPSR antag: inconclusive; Tau FP inhib: inconclusive; Tau fibril ThT: 25µM

What do the screens show for `O=C(NC1CCCC1)C(c1ccncc1)N(C(=O)c1csnn1)C1CCCC1` (stereo unspecified)?
ALDH1A1 block: 13µM; Tau fluor cs: inactive; NPSR antag: inactive; Tau FP inhib: inactive; Tau fibril ThT: inactive

Results for CC(=O)Nc1ccc(NC(=O)CN(C)CCC#N)cc1 ?
ALDH1A1 block: inactive; Tau fluor cs: inactive; NPSR antag: inactive; Tau FP inhib: inactive; Tau fibril ThT: inactive; HPGD block: inactive
